From the supplement of paper PMC6522484
± gives the standard deviation of the averaged measurements.

What was measured:
DLD1 [1] = experiment: cell viability (CellTiter-Glo) relative to plate median (fraction of plate median); higher = more viable cells; settings: 5 µM; treatment time 24 h; reporter: 7TFP
In short: (§1)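 Colorectal cancer cell lines stably carrying lentiviral TCF/Wnt firefly luciferase reporters (7TFP or TCF4/Wnt) were plated in 384-well plates and, 24 h later, given library compounds at a final 5 µM for 24 h. Firefly luciferase or CellTiterGlo luminescence was read on parallel plates with a Tecan F500 reader. Each well's signal was normalised to the plate median in webcellHTS2 (additive, without log transformation). Values are the mean of two independent replicates.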

HCT116 = experiment: as above; settings: 5 µM; treatment time 24 h; reporter: TCF4/Wnt
In short: as §1

SW480 [2] = experiment: as above; settings: 5 µM; treatment time 24 h; reporter: 7TFP
In short: as §1

DLD1 [3] = experiment: TCF/Wnt firefly luciferase reporter signal relative to plate median (fraction of plate median); higher = higher Wnt reporter signal; settings: 5 µM; treatment time 24 h; reporter: 7TFP
In short: as §1

SW480 [4] = experiment: as above; settings: 5 µM; treatment time 24 h; reporter: 7TFP
In short: as §1

Structure (SMILES)	cell viability (DLD1 [1])	cell viability (HCT116)	cell viability (SW480 [2])	TCF/Wnt firefly luciferase reporter signal (DLD1 [3])	TCF/Wnt firefly luciferase reporter signal (SW480 [4])
CO[C@]12C[C@@H](COC(=O)c3cncc(Br)c3)CN(C)[C@@H]1Cc1cn(C)c3cccc2c13	0.999 ± 0.16	0.976 ± 0.033	0.999 ± 0.03	0.968 ± 0.1	1 ± 0.04
C[C@]12CCC3C(CC[C@H]4C[C@H](OS(=O)(=O)O)CC[C@]34C)C1CCC2=O (stereo not given in full)	1.03 ± 0.021	1.02 ± 0.079	1.04 ± 0.061	0.755 ± 0.015	0.966 ± 0.039
CC(=O)[O][Hg][c]1ccccc1	0.0442 ± 0.012	0.0479 ± 0.031	0.0258 ± 0.0048	0.0227 ± 0.0033	0.0222 ± 0.0026
CN1C[C@H](C(=O)N[C@]2(C)O[C@@]3(O)[C@@H]4CCCN4C(=O)[C@H](Cc4ccccc4)N3C2=O)C=C2c3cccc4[nH]cc(c34)C[C@H]21	0.967 ± 0.09	1.11 ± 0.078	1.03 ± 0.042	1.23 ± 0.25	1.16 ± 0.078
COC[C@]12CN(C=O)[C@@H]3[C@@H]4[C@H](OC)[C@H]1[C@@]3([C@@H](OC)C[C@H]2O)[C@@H]1C[C@@]2(O)[C@H](OC(=O)c3ccccc3)[C@@H]1[C@]4(OC(C)=O)[C@@H](O)[C@@H]2OC	1.01 ± 0.057	1.17 ± 0.057	1.05 ± 0.071	0.934 ± 0.15	1.02 ± 0.052
COc1cc([C@@H]2c3cc4c(cc3[C@@H](O)[C@H]3COC(=O)[C@H]23)OCO4)cc(OC)c1O	0.952 ± 0.082	0.613 ± 0.12	1.06 ± 0.021	0.785 ± 0.17	0.742 ± 0.084
CC(=O)Oc1c2c(c(CC=C(C)C)c3c1C(=O)C1=C[C@@H]4CC5C(C)(C)OC(C/C=C(\C)C(=O)O)(C4=O)[C@@]15O3)OC(C)(CCC=C(C)C)C=C2 (stereo not given in full)	0.809 ± 0.046	0.933 ± 0.047	0.913 ± 0.08	0.706 ± 0.067	0.814 ± 0.26
C=C1C2CC[C@@]3(C)[C@H](c4ccoc4)OC(=O)C[C@]13O[C@H]1CC(=O)C(C)(C)[C@H](C(OC(C)=O)C(=O)OC)[C@@]21C (stereo not given in full)	1.025 ± 0.0071	1.13 ± 0.057	1 ± 0.014	1.16 ± 0.057	0.826 ± 0.048
CC(=O)CC1CCCCN1 (stereo not given)	0.961 ± 0.055	1.03 ± 0.043	0.993 ± 0.0099	0.92 ± 0.09	0.977 ± 0.018
CN1[C@@H]2CC[C@H]1C[C@@H](OC(=O)C(CO)c1ccccc1)C2 (stereo not given in full)	0.911 ± 0.12	1.01 ± 0.033	0.994 ± 0.08	0.938 ± 0.21	0.938 ± 0.038
NCC1(CC(=O)O)CCCCC1	1 ± 0.083	1.08 ± 0.021	0.981 ± 0.013	1.07 ± 0.057	1.1 ± 0.064
CCOC(=O)c1cncn1[C@H](C)c1ccccc1	1.04 ± 0.035	0.987 ± 0.018	0.9905 ± 0.0078	0.965 ± 0.013	0.995 ± 0.022
CCNc1nc(Cl)nc(NCC)n1	0.955 ± 0.028	1.065 ± 0.0071	1.02 ± 0.03	0.9375 ± 0.005	0.886 ± 0.034
Cc1ccc(/N=C/N(C)/C=N/c2ccc(C)cc2C)c(C)c1	1.01 ± 0.021	0.988 ± 0.074	0.975 ± 0.036	1.1 ± 0.057	0.927 ± 0.12
CCCC(C)C1(CC)C(=O)NC(=O)NC1=O (stereo not given)	1 ± 0.079	0.981 ± 0.02	0.978 ± 0.0014	0.948 ± 0.018	0.933 ± 0.11
Cc1ccc(C[N+](C)(C)C)o1	1 ± 0.026	1.025 ± 0.0071	1.02 ± 0.014	0.864 ± 0.012	0.903 ± 0.027
CC(C)(C#N)O[C@@H]1O[C@H](CO)[C@@H](O)[C@H](O)[C@H]1O	0.945 ± 0.078	1.06 ± 0.014	0.992 ± 0.0014	0.953 ± 0.036	0.933 ± 0.036
N#Cc1nn(-c2c(Cl)cc(C(F)(F)F)cc2Cl)c(N)c1[S+]([O-])C(F)(F)F (stereo not given)	1.02 ± 0.045	1.04 ± 0.028	1.005 ± 0.0071	1.01 ± 0.05	1.015 ± 0.0071
CC(NC(C)(C)C)C(=O)c1cccc(Cl)c1 (stereo not given)	1.02 ± 0.037	1.02 ± 0.021	1.02 ± 0.021	1.11 ± 0.057	1.02 ± 0.11
O[C@@H]1C[C@H]2CCC[C@@H](C1)N2Cc1ccccc1	0.9315 ± 0.0035	0.996 ± 0.048	0.949 ± 0.037	1.1 ± 0.042	0.893 ± 0.013
CN1C(=O)CCS(=O)(=O)C1c1ccc(Cl)cc1 (stereo not given)	1.01 ± 0.033	1.02 ± 0.014	0.946 ± 0.15	0.984 ± 0.023	1.04 ± 0.093
COC(=O)C(c1ccccc1)C1CCCCN1 (stereo not given)	1.025 ± 0.0071	1.05 ± 0.064	1.01 ± 0.035	1.03 ± 0.021	1.04 ± 0.088
CC1=CCCC2C1(C)CCC(C)C2(C)CC/C(C)=C/Cn1c[n+](C)c2c(N)ncnc21 (stereo not given) [AGELASINE (stereochemistry of diterpene unknown)]	1.02 ± 0.14	1.06 ± 0.071	0.94 ± 0.015	1.18 ± 0.092	1.07 ± 0.078
O=C1C=CC(=O)c2c(O)cccc21	0.921 ± 0.035	0.972 ± 0.033	0.961 ± 0.016	1.03	1.08 ± 0.064
C[C@]12CCC(=O)C=C1CCc1ccc(O)cc12	1.03 ± 0.042	1.05 ± 0.05	1.05 ± 0.014	1.07 ± 0.14	1.03 ± 0.028
CC(C)[N+](C)(CCC(C(N)=O)(c1ccccc1)c1ccccc1)C(C)C	1.045 ± 0.0071	1.055 ± 0.0071	0.996 ± 0.0057	1.02 ± 0.12	1.03 ± 0.042
CC(=O)[C@H]1CC[C@H]2[C@@H]3CC[C@H]4C[C@H](O)CC[C@]4(C)[C@H]3CC[C@]12C	0.966 ± 0.049	0.97 ± 0.0057	0.99 ± 0.014	0.902 ± 0.047	0.912 ± 0.059
CC(CCc1ccccc1)NC(C)C(O)c1ccc(O)cc1 (stereo not given)	0.942 ± 0.064	0.904 ± 0.061	0.902	1.2 ± 0.11	1.12 ± 0.014
C[C@@H]1CC[C@@]2(OC1)O[C@H]1[C@@H](O)[C@H]3[C@@H]4CC[C@H]5C[C@@H](O[C@@H]6O[C@H](CO)[C@H](O[C@@H]7O[C@H](CO)[C@@H](O)[C@H](O[C@@H]8OC[C@@H](O)[C@H](O)[C@H]8O)[C@H]7O[C@@H]7O[C@H](CO)[C@H](O)[C@H](O[C@@H]8O[C@H](CO)[C@@H](O)[C@H](O)[C@H]8O)[C@H]7O)[C@H](O)[C@H]6O)[C@H](O)C[C@]5(C)[C@H]4CC[C@]3(C)[C@H]1[C@@H]2C	1.02 ± 0.11	1.065 ± 0.0071	1.035 ± 0.0071	0.986 ± 0.09	1.095 ± 0.0071
